Source: PubChem BioAssay (several laboratories)
AddAB inh: growth inhibition of E. coli expressing H. pylori AddAB, primary screen, AddAB inhibitor project, absorbance | inhibition, % at 11.9 µM | 330,000 tested, 0.29% active; in the data active = inhibition above about 12%;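 also: 0% = vehicle wells of infected cells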
E coli growth-1: E. coli V3065 growth inhibition, primary screen, counter-screen for AddAB inhibitor project, absorbance, OD600. 18 h. inhibition, % at 11.9 µM. 330,000 tested, 0.27% active;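 active = inhibition above the campaign's mean inhibition across all tested compounds plus 3 SD, cut at about 9.9% in these data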;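 also: uninfected addAB+ strain grown without phage in ampicillin broth; 0% = DMSO wells and 100% = ciprofloxacin 0.95 µg/ml wells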
phage Ecoli inh: growth loss of phage-infected E. coli, primary screen, RecBCD inhibitor project, absorbance, with phage, HTS. inhibition, % at 11.9 µM. 360,000 tested, 0.26% active; in the data active = inhibition above about 11%
E coli growth-2: E. coli growth inhibition, primary screen, OD600. Escherichia coli growth, 23 h; active compounds read low. OD600 absorbance (concentration not given with the values). 330,000 tested, 0.21% active;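 active = OD600 absorbance below the run mean of sample wells minus 3.6 SD, in any replicate, cut at about 0.56 in these data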
Tat export inh: E. coli Tat export inhibitors, primary screen, MC4100, TorA-mCherry reporter, fluorescence, single point; inhibition, % at 10 µM; 340,000 tested, 0.036% active;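 active = mean replicate inhibition at least 50% and at least half of replicates individually reaching 50%; inconclusive = only one of the two criteria met; inactive = neither criterion met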;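 also: exported cargo escapes ClpAP degradation while cytoplasmic cargo is degraded and loses fluorescence; 0% = median of neutral control wells and 100% = median of NaSCN control wells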
AddAB confirm: growth loss of phage-infected E. coli expressing H. pylori AddAB, confirmation, AddAB inhibitor project, absorbance, E. coli V3065, T4 phage, triplicate; OD; T4 phage with gene 2 nonsense mutations; 880 tested, 64% active; inhibition, % at 11.9 µM; shares compounds with AddAB inh;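 active = mean inhibition above a set limit taken from the earlier primary screen, cut at about 13% in these data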;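 also: higher means less bacterial growth since AddAB block lets phage replicate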
RecBCD counter: growth loss of RecBCD+ E. coli with mutant T4 phage, counter-screen for AddAB inhibitor project, absorbance, V66 E. coli | AID 488955, 2010 | 880 tested, 73% active | shares compounds with AddAB inh | OD growth | inhibition, % at 11.9 µM;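 active = mean inhibition above the mean of solvent-only control wells plus 3 SD, cut at about 4% in these data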;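 also: optical density read after an 18 h incubation at 37 °C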
bact viab count: bacterial viability inhibition counter-screen, confirmation, counter-screen for AddAB inhibitor project, absorbance; 880 tested, 35% active; inhibition, % at 11.9 µM; absorbance (AddAB counterscreen); shares compounds with AddAB inh; AID 488956, 2010; in the data active = inhibition above about 25%
* hit, by the source's call; u = inconclusive; x = no result shown. Compounds with a hit are over-represented: about 0.51% of the library has one in this group of screens.

SMILES	AddAB inh	E coli growth-1	phage Ecoli inh	E coli growth-2	Tat export inh	AddAB confirm	RecBCD counter	bact viab count
NC(=O)c1c(NC(=O)c2ccc([N+](=O)[O-])o2)sc2c1CCCC2	23.1*	18.4*	9.2	0.641	2.9	97.7*	8.8*	28.4*
CCCC(=O)NC(c1ccc(C)cc1)c1ccc2cccnc2c1O (configuration not stated)	23.8*	33.7*	x	x	-1.2	28.1*	26.2*	24.4
O=C1NCCCc2c1oc1ccc(O)cc21	100.2*	98.5*	2.0	0.709	4.6	-6.0	-1.4	-1.6
CC[C@@]12C(=O)N(c3cccc(Br)c3)C(=O)N1C(c1cccc(C)c1)C1C(=O)N(Cc3ccccc3)C(=O)C12 (some centres not stated)	x	x	x	0.715	x	x	x	x
Cc1cccc(-c2cc(=O)c(C(=O)O)cn2-c2ccc(F)cc2F)c1	4.2	1.0	1.5	0.558	6.8	x	x	x
O=C(Nc1ccccc1SC(=O)c1ccccc1)c1ccccc1	x	x	1.1	x	x	x	x	x
O=S1(=O)Nc2c(ccc3cccnc23)-c2ccccc21	50.7*	51.4*	x	0.222*	21.0	44.8*	49.0*	46.4*
O=C(NCc1nc2ccccc2[nH]1)c1ccc(Cl)c(S(=O)(=O)N2CCCC2)c1	15.9*	4.7	10.3	0.648	-2.9	6.5	4.0*	3.3
CC(C)COc1ccc(S(=O)(=O)n2cc(F)c(=O)[nH]c2=O)cc1	12.9*	6.9	6.5	0.665	-4.3	3.5	2.1	4.3
CCOCCCNc1ncnc2c1[nH]c1ccccc12	3.4	1.7	2.5	0.692	-1.1	x	x	x
Cc1ccc(NC(=O)c2ccc([N+](=O)[O-])o2)cc1C	26.7*	30.5*	9.6	0.471*	-17.9	97.6*	10.9*	31.3*
O=Nc1c2nc3ccccc3n(O)c-2c2ccccc12	14.1*	20.0*	6.2	0.565	4.5	31.5*	8.1*	17.5
CN1CCc2cc3c(c4c2[C@H]1[C@H](O)c1ccccc1-4)OCO3	12.8*	7.5	1.1	x	6.3	27.3*	-0.6	5.6
CC(C)n1cc(C=C2NC(=O)NC2=O)c2ccccc21	x	x	x	0.728	x	x	x	x
CC(C)NC(=O)N(C)CC1Oc2ccc(NS(=O)(=O)c3ccccc3)cc2C(=O)N(C(C)CO)CC1C (configuration not stated)	x	x	x	0.702	x	x	x	x
CCC(=O)N1CCN(c2cc3c(cc2F)c(=O)c(C(=O)O)cn3CC)CC1	96.9*	70.0*	8.1	0.069*	30.1	99.6*	8.4*	98.0*
O=C(Cn1ccc(C(F)(F)F)n1)Nc1cccc(S(=O)(=O)N2CCCCC2)c1	34.6*	23.7*	5.5	0.652	-1.2	-5.4	-0.7	-2.0
O=S(=O)(Nc1cccc2ncccc12)c1cccs1	17.9*	4.4	x	0.678	2.2	6.8	5.2*	0.4
O=C(O)c1cn(-c2ccc(N3CCCC3)c(F)c2)c2c(F)c(F)c(F)cc2c1=O	22.0*	17.0*	0.1	0.464*	-7.9	21.4*	-2.2	4.5
CCC(=O)OCC(=O)[C@@]1(OC(=O)CC)C(C)CC2C3CCC4=CC(=O)C=C[C@]4(C)[C@@]3(Cl)C(O)C[C@@]21C (some centres not stated)	x	x	x	0.71	x	x	x	x
C=CCn1c(Sc2ncc([N+](=O)[O-])s2)n[nH]c1=O	16.9*	3.3	9.2	0.448*	10.1	98.7*	11.8*	21.0
Cc1ccccc1NC(=O)NNC(=O)c1ccc2ccccc2c1O	5.9	6.0	6.4	0.728	-2.8	x	x	x
CCCCC(CNC(CNC)C(C)CC)NCCC12CCC(CC1)C2 (configuration not stated)	x	x	x	0.686	x	x	x	x
COc1c(N2CCNC(C)C2)c(F)cc2c(=O)c(C(=O)O)cn(C3CC3)c12 (configuration not stated)	99.8*	102.4*	x	0.061*	x	100.9*	101.1*	102.5*
O=C(O)c1ccccc1O	2.8	0.5	4.1	0.702	11.4	x	x	x
SMILES	AddAB inh	E coli growth-1	phage Ecoli inh	E coli growth-2	Tat export inh	AddAB confirm	RecBCD counter	bact viab count
Cc1cnc(CNC(=O)c2ccc3oc(C(C)C)nc3c2)[nH]1	3.8	3.5	3.7	0.7	13.2	x	x	x
C=CCCC(Cc1ccc(F)cc1)C(=O)OCC(Cc1ccccc1)NC(=O)C(CC=C)CC(=O)NC(CO)Cc1ccccc1 (configuration not stated)	x	x	x	0.746	x	x	x	x
CC(C)CC(=O)NC(c1cccs1)c1ccc2cccnc2c1O (configuration not stated)	25.8*	35.3*	x	0.586	-4.3	25.6*	22.6*	21.1
CC(C)Cc1cc(C(=O)NCCN2CCOCC2)no1	18.9*	4.5	1.6	0.716	-7.9	-1.5	0.7	-1.3
Cc1cc(NN=Cc2ccncc2)nc2ccccc12	x	x	x	0.63	x	x	x	x
Cc1ccc(-c2c(NC(=O)c3ccco3)oc3ccccc3c2=O)cc1	93.5*	39.5*	-0.7	0.626	-3.4	-0.8	0.2	-2.3
Cc1cccc(N(C)S(=O)(=O)c2cccc3nsnc23)c1	14.3*	-1.6	3.1	0.712	0.0	-0.4	1.2	-1.3
CCCCCCCCCCn1ccc(=N)cc1	14.2*	8.7	7.9	0.448*	-8.1	6.1	4.3*	6.0
C=CCOC(=O)C1=CC(c2coc3ccccc3c2=O)CC(OCc2ccc(CO)cc2)O1 (configuration not stated)	x	x	x	0.684	x	x	x	x
COc1ccc(OCC(O)CNc2ccc(Br)cc2)cc1 (configuration not stated)	12.4*	8.6	10.9	0.578	-45.4	12.9*	9.3*	10.3
COc1ccc(C(=O)NC(=S)NNC(=O)c2ccco2)cc1	0.4	-4.2	-5.5	0.644	-1.2	x	x	x
CC(NC(=O)c1coc(=O)c(Br)c1)c1ccccc1 (configuration not stated)	x	x	x	0.717	x	x	x	x
COc1ccc(S(=O)(=O)Nc2ccc3c(c2)C(=O)N(C(C)CO)CC(C)C(CN(C)C(=O)Nc2ccc4c(c2)OCO4)O3)cc1 (configuration not stated)	x	x	x	0.671	x	x	x	x
CCn1cc(C(=O)O)c(=O)c2cc(F)c(N3CCN(S(=O)(=O)c4ccc(NC(=O)OC)cc4)CC3)cc21	36.7*	17.9*	4.4	0.0615*	7.1	100.9*	28.8*	100.5*
